Assay results taken from publication PMC11574364.

biological target: T1, U1SNRNPBP (Homo sapiens, UniProt Q16560); assay: protein domain microarray probed with biotinylated miRNA; Domain array: 20 mM Tris-HCl pH 7.4, 200 mM KCl, 0.2 mM EDTA, 0.05% NP40, 2 ug/ul heparin, overnight 4 C. ORF array: PBS pH 7.0 with RNase inhibitor, 100 ng RNA; high values mean tight binding; conditions: ssRNA
T1 sequence: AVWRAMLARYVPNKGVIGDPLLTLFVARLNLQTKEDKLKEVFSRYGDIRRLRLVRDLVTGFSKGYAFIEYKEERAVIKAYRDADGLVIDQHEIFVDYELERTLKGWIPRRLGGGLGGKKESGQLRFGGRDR

Sequence | binding signal
UGAGGUAGUAGGUUGUGUGGUU | 130 ± 6.12 fluorescence intensity
AGAGGUAGUAGGUUGCAUAGUU | 63.6 ± 1.29 fluorescence intensity
UGAGGUAGUAGGUUGUAUGGUU | 99.4 ± 1.25 fluorescence intensity
CAGUGCAAUGAUGAAAGGGCAU | 46.4 ± 1.24 fluorescence intensity

biological target: T2, RBM47 (Homo sapiens, UniProt A0AV96); assay: as above; conditions: ssRNA
T2 sequence: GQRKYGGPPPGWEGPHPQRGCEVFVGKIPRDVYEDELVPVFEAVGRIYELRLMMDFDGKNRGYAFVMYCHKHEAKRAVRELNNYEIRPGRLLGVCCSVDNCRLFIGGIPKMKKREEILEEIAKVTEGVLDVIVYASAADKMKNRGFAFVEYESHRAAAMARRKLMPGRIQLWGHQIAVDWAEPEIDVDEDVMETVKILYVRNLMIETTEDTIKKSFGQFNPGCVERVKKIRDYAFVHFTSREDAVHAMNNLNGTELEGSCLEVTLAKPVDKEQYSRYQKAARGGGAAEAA

Sequence | binding signal
UGAGGUAGUAGGUUGUGUGGUU | 53 ± 7.04 fluorescence intensity
AGAGGUAGUAGGUUGCAUAGUU | 29.82 ± 0.276 fluorescence intensity
UGAGGUAGUAGGUUGUAUGGUU | 41.2 ± 0.636 fluorescence intensity
CAGUGCAAUGAUGAAAGGGCAU | 26.2 ± 2.96 fluorescence intensity

biological target: T3, KHSRP(1-4) (Homo sapiens, UniProt Q92945); assay: as above; conditions: ssRNA
T3 sequence: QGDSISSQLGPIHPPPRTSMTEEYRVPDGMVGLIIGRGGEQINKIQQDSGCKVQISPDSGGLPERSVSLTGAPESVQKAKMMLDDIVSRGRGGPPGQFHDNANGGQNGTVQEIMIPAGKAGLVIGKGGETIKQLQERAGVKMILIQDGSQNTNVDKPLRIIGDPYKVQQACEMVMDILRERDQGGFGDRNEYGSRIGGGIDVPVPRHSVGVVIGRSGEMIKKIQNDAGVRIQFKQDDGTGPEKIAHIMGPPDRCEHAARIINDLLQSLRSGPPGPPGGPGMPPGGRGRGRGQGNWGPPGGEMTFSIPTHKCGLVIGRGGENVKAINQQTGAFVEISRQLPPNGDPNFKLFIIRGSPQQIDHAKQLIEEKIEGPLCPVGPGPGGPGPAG

Sequence | binding signal
UGAGGUAGUAGGUUGUGUGGUU | 992.47 ± 0.686 fluorescence intensity
AGAGGUAGUAGGUUGCAUAGUU | 951 ± 76.8 fluorescence intensity
UAGCUUAUCAGACUGAUGUUGA | 192 ± 3.5 fluorescence intensity
UGAGGUAGUAGGUUGUAUAGUU | 419 ± 11.8 fluorescence intensity
UGAGGUAGUAGGUUGUAUGGUU | 786 ± 28.3 fluorescence intensity
CAGUGCAAUGAUGAAAGGGCAU | 675 ± 8.46 fluorescence intensity

biological target: T4, RBMS2 (Homo sapiens, UniProt Q15434); assay: as above; conditions: ssRNA
T4 sequence: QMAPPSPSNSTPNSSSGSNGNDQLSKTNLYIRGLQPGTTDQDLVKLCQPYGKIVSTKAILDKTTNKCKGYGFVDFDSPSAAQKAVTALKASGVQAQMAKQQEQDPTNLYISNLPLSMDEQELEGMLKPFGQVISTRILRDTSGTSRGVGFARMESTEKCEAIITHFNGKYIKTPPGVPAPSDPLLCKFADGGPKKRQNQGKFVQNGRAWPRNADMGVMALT

Sequence | binding signal
UGAGGUAGUAGGUUGUGUGGUU | 95.1 ± 1.34 fluorescence intensity
AGAGGUAGUAGGUUGCAUAGUU | 79.9 ± 6.82 fluorescence intensity
UGAGGUAGUAGGUUGUAUAGUU | 24.7 ± 2.59 fluorescence intensity
UGAGGUAGUAGGUUGUAUGGUU | 91.7 ± 4.18 fluorescence intensity
CAGUGCAAUGAUGAAAGGGCAU | 39 ± 3.47 fluorescence intensity

biological target: STAU1(1) (Homo sapiens, UniProt O95793); assay: as above; conditions: ssRNA
Sequence (O95793 52-182): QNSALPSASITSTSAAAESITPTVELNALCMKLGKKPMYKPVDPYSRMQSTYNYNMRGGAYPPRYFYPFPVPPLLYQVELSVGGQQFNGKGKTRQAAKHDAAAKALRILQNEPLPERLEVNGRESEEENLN

Sequence | binding signal
UGAGGUAGUAGGUUGUGUGGUU | 69.7 ± 6.19 fluorescence intensity
AGAGGUAGUAGGUUGCAUAGUU | 25.68 ± 0.0778 fluorescence intensity
UGAGGUAGUAGGUUGUAUGGUU | 44.5 ± 1.05 fluorescence intensity

biological target: T5, STRBP(1) (Homo sapiens, UniProt Q96SI9); assay: as above; conditions: ssRNA
T5 sequence: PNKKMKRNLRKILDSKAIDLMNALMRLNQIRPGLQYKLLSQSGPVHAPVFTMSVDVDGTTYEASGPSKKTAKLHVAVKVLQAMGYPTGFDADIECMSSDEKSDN

Sequence | binding signal
UGAGGUAGUAGGUUGUGUGGUU | 125 ± 14.3 fluorescence intensity
AGAGGUAGUAGGUUGCAUAGUU | 34.2 ± 1.84 fluorescence intensity
UGAGGUAGUAGGUUGUAUGGUU | 62.8 ± 0.686 fluorescence intensity
CAGUGCAAUGAUGAAAGGGCAU | 37.99 ± 0.283 fluorescence intensity

biological target: RALY (Homo sapiens, UniProt Q9UKM9); assay: as above; conditions: ssRNA
Sequence (Q9UKM9 1-115): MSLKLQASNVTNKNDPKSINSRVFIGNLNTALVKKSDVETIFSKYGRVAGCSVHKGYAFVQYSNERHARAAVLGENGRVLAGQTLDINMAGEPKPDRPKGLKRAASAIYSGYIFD

Sequence | binding signal
UGAGGUAGUAGGUUGUGUGGUU | 1730 ± 54.9 fluorescence intensity
AGAGGUAGUAGGUUGCAUAGUU | 1628 ± 11.4 fluorescence intensity
UAGCUUAUCAGACUGAUGUUGA | 591 ± 33.9 fluorescence intensity
UGAGGUAGUAGGUUGUAUAGUU | 789 ± 24.3 fluorescence intensity
UGAGGUAGUAGGUUGUAUGGUU | 1750 ± 31.6 fluorescence intensity
CAGUGCAAUGAUGAAAGGGCAU | 332 ± 5.22 fluorescence intensity

biological target: RBM25 (Homo sapiens, UniProt P49756); assay: as above; conditions: ssRNA
Sequence (P49756 67-185): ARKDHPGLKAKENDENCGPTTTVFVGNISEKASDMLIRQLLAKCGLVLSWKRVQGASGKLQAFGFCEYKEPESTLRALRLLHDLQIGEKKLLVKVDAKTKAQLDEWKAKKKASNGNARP

Sequence | binding signal
UGAGGUAGUAGGUUGUGUGGUU | 98.3 ± 20.9 fluorescence intensity
AGAGGUAGUAGGUUGCAUAGUU | 39.5 ± 3.96 fluorescence intensity
UGAGGUAGUAGGUUGUAUGGUU | 63.1 ± 0.806 fluorescence intensity
CAGUGCAAUGAUGAAAGGGCAU | 36 ± 0.488 fluorescence intensity

biological target: T6, RBM21 (Homo sapiens, UniProt Q9H6E5); assay: as above; conditions: ssRNA
T6 sequence: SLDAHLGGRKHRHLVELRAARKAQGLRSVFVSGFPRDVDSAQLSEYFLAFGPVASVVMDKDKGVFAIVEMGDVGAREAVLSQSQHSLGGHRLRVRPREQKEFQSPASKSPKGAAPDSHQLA

Sequence | binding signal
UGAGGUAGUAGGUUGUGUGGUU | 63.5 ± 6.73 fluorescence intensity
AGAGGUAGUAGGUUGCAUAGUU | 34.33 ± 0.0778 fluorescence intensity
UGAGGUAGUAGGUUGUAUGGUU | 53.6 ± 2.81 fluorescence intensity
CAGUGCAAUGAUGAAAGGGCAU | 38.1 ± 3.22 fluorescence intensity

biological target: T7, SART3 (Homo sapiens, UniProt Q15020); assay: as above; conditions: ssRNA
T7 sequence: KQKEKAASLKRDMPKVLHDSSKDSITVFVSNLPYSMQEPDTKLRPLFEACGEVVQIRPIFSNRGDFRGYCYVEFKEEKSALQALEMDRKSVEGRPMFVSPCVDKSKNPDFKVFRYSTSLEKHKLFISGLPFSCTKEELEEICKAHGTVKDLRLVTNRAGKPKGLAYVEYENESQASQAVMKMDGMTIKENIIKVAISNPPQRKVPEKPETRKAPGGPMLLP

Sequence | binding signal
UGAGGUAGUAGGUUGUGUGGUU | 113 ± 30.2 fluorescence intensity
AGAGGUAGUAGGUUGCAUAGUU | 36.8 ± 2.71 fluorescence intensity
UGAGGUAGUAGGUUGUAUGGUU | 51.5 ± 2.31 fluorescence intensity
CAGUGCAAUGAUGAAAGGGCAU | 29.6 ± 6.57 fluorescence intensity
